# The entries come from a sample that favours hits as a whole.
# PKM2 inhibitor: PKM2 (human) enzyme inhibition. purified PKM2, ATP generation, Kinase-Glo luminescence. Potency, µM (series often up to 57.5 µM), for the others: top-dose activity change, negative = inhibition, usual class: inhibitors. actives 0.058% (n = 260,000). AID 1634; also: potency is read from the fitted curve at half-maximal effect; nearly all actives have a fitted effect of over 60% in size
# Target sequence (P14618 whole entry, looked up): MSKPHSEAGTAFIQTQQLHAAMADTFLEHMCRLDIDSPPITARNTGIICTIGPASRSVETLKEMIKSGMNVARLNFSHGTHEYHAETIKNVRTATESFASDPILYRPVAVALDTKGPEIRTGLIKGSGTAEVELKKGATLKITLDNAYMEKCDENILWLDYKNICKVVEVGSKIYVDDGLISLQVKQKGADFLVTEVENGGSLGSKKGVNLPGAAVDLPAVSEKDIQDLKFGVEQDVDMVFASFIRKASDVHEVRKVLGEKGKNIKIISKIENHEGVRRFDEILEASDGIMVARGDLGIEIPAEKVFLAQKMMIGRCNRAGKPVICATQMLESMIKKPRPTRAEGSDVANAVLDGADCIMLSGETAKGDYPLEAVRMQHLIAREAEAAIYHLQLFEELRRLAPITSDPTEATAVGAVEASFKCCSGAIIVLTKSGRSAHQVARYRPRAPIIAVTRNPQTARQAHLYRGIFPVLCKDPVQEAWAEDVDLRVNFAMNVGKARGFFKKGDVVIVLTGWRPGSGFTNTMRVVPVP
#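 Enzyme run at intermediate activity with final 0.1 mM ADP, 0.5 mM PEP (50 mM imidazole pH7.2, 50 mM KCl, 7 mM MgCl2), incubated 1 h at r.t. ATP formed read by Kinase-Glo luminescence, normalized to no-enzyme (full inhibition) and uninhibited wells.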
# PKM2 inh dose: dose-dependently blocks human pyruvate kinase M2 activity | Potency, µM (doses to about 57.5 µM), for the others: at the top dose activity change, negative = inhibition, actives largely listed as inhibitors | shares compounds with PKM2 inhibitor | purified hPK-M2, Kinase-Glo ATP luminescence, 1 h | actives 50% (n = 55)
# FLuc counter: counter-screen for pyruvate kinase M2 inhibitors: firefly luciferase inhibition; Potency, µM (highest dose often 57.5 µM), without a hit: at the highest dose activity, negative = inhibition, most hits filed as inhibitors; shares compounds with PKM2 inhibitor; actives 30% (n = 55); Kinase-Glo firefly luciferase, luminescence, 8 min
# PKM2 LDH couple: confirmation of human pyruvate kinase M2 inhibitors, coupled readout | shares compounds with PKM2 inhibitor | purified hPK-M2, LDH-coupled NADH fluorescence kinetic | Potency, µM (top dose mostly 57.5 µM), for inactives: at the top dose activity change, negative = inhibition, usual class: inhibitors | 55 tested, under 10 active | AID 2267
# The depositor's hits bear a star; ? = inconclusive. Calls follow the shape of the dose curve; as a rule, active = well fitted curve in the direction sought with a large enough effect; inconclusive = small, poorly fitted or top-dose-only effect, or another doubt; inactive = no such curve, though single readings can be large; an effect the other way counts as inactive or inconclusive.
SMILES,PKM2 inhibitor,others
Cc1ccc(/C=C2/NC(=O)N(c3ccccc3)C2=O)o1,55.5%,
O=c1c2ccccc2nc(-c2ccco2)n1/N=C/c1ccccc1O,46.7%,
Cc1ccc(S(=O)(=O)N(C)CC(=O)N/N=C/c2ccc(C)o2)cc1,34.3%,
O=C(CCC(=O)N1CCN(S(=O)(=O)c2ccc3ccccc3c2)CC1)NCC(F)(F)F,49.2%,
N#C/C(=C\c1ccc(F)c(Cl)c1)S(=O)(=O)c1ccccn1,-3.4%,
O=C(O)c1ccc(OCCOc2ccccc2)cc1,111.3%,
CCCCN=C1NN=C(c2ccc(C)c(C)c2)CS1,72.2%,
Nc1nnc(SCC(=O)c2ccc3c(c2)NC(=O)CO3)s1,63.6%,
Cc1nc2cc(NCc3ccccc3O)ccc2n1Cc1ccccc1,109.5%,
COc1ccc(N2C(=O)CC(Sc3nnc(-c4ccccc4F)n3C)C2=O)cc1 (stereo not given),49.8%,
Clc1ccc(C2=NNC(=NCc3ccc4c(c3)OCO4)SC2)cc1,59.3%,
O=C1/C(=C/Nc2ccc3c(c2)OCO3)CCc2ccccc21,25.1µM*,
COCCCNC(=S)N/N=C/c1ccc(O)cc1,32.3%,
CCn1c(=O)c2c(nc(SCc3ccccn3)n2C)n(C)c1=O,48.4%,
CCC(OC(=O)c1nsc(Cl)c1Cl)C(=O)NC(C)(C)CC (stereo not given),94.7%,
Cc1ccc(C(=O)O/N=C(\N)c2ccccn2)c(C)c1,7.94µM*,
COc1ccc(-c2cc3nc(C)cc(N)n3n2)cc1,14.1µM*,
N/C(=N/OC(=O)c1ccccc1F)c1nonc1N,15.8µM*,
c1cc(-c2nnc(-c3ccncc3)o2)ccn1,71.7%,
COCCOC(=O)/C(C#N)=C/c1cn(Cc2ccccc2)nc1-c1cccnc1,65.0%,
N/C(=N\OC(=O)CCCN1C(=O)c2ccccc2C1=O)c1ccccn1,55.2%,
O=C(N/N=C/c1ccncc1)c1cc([N+](=O)[O-])cc([N+](=O)[O-])c1O,31.3%,
Nn1cnc2scc(-c3ccco3)c2c1=O,39.3%,
COc1ccc(CN2C(=O)/C(=C/c3ccncc3)SC2=S)cc1,30.6%,
CC1=NN(c2nc3ccccc3[nH]2)C(=O)/C1=C/N(C)C,6.31µM*,PKM2 inh dose=2.31µM*;FLuc counter=6.51µM*;PKM2 LDH couple=-6.4%
SMILES,PKM2 inhibitor,others
CCN(CC)CCn1c(C)nc2ccccc21,0.4%,
COc1ccc(S(=O)(=O)NCc2c(-c3ccccc3)noc2C)c(OC)c1,77.7%,
CCS(=O)(=O)N1Cc2ccccc2CC1C(=O)Nc1nc2ccccc2[nH]1 (stereo not given),35.6%,
Cc1ccc(/C=C/C(=O)N2CCN(S(=O)(=O)/C=C/c3ccccc3)CC2)o1,71.8%,
O=C(CCCl)N(Cc1nc2ccccc2c(=O)[nH]1)Cc1cccs1,54.4%,
O=C(CN1CCCCC1)Nc1ccc(Br)cc1[N+](=O)[O-],33.8%,
COc1ccccc1C(=O)Nc1nc2ccccc2[nH]1,15.8µM*,
CC(=O)Nc1ccc(/C(C)=N/Nc2nc(Nc3cccc4ccccc34)nc(N3CCOCC3)n2)cc1,33.8%,
Cc1ccc(CCC(=O)Nc2nccs2)o1,89.6%,
Cc1ccccc1-c1nc(-c2ccccn2)no1,8.91µM*,PKM2 inh dose=11.6µM*;FLuc counter=5.17µM*;PKM2 LDH couple=-3.0%
CCN(CC)c1ccc(/C=N/NC(=O)c2ccoc2C)cc1,28.2µM*,
O=C(NCc1ccco1)/C(=C\c1cccs1)NC(=O)c1ccco1,120.2%,
Cc1ccc(NC(=O)C2C3C=CC4(CN(Cc5cccnc5)C(=O)C24)O3)cc1F (stereo not given),41.5%,
CCOC(Cn1ccc(=O)[nH]c1=O)OCC,-7.4%,
CC(/C=C/c1ccco1)=N\NC(=O)COc1ccc(C)c(C)c1,33.7%,
COc1ccc(C(=O)Nc2c(C)cc(C)cc2C)cc1OC,-32.9%,
CC(=O)Nc1sc(N/N=C\c2ccccc2F)nc1-c1cccs1,50.9%,
c1ccc2c(c1)ccc1nnc(SCc3ccc4c(c3)OCO4)n12,47.7%,

# Source: PubChem BioAssay (National Center for Advancing Translational Sciences (NCATS))
